Shown are actives, neighbours in structure and some others; about 3% of the full set was active somewhere.
Tau fibril ThT: blocks human tau fibril formation measured by thioflavin T. P10636. recombinant tau K18 P301L, heparin-induced fibrillization, ThT fluorescence. Potency, µM (doses to about 57.4 µM), hits mostly inhibitors. hit rate 2.1% among 270,000. AID 1460; note: nearly all actives have a fitted effect of over 55% in size
Target sequence (P10636 561-689 P618L limits assumed): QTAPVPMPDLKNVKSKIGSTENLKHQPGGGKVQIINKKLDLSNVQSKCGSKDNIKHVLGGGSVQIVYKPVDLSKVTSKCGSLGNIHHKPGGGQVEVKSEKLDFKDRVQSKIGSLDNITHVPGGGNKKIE
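Heparin-induced fibrillization of the P301L-mutant K18 repeat-domain fragment of human tau was followed by ThT binding in quantitative high-throughput format.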
JMJD2E inh: blocks human JMJD2E demethylase activity; B2RXH2; JMJD2E catalytic domain, FDH-coupled NADH fluorescence (FDH is formaldehyde dehydrogenase); Potency, µM (titrated, usually from 57.1 µM), actives largely listed as inhibitors; hit rate 1.6% among 230,000; active = well fitted inhibition curve with a large enough effect, not every such curve was filed as active; inconclusive = small, poorly fitted or top-dose-only effect, or another doubt; inactive = no such curve, though single readings can be large or run the other way; note: nearly all actives have a fitted effect of over 50% in size
Target sequence (B2RXH2 1-337 limits assumed): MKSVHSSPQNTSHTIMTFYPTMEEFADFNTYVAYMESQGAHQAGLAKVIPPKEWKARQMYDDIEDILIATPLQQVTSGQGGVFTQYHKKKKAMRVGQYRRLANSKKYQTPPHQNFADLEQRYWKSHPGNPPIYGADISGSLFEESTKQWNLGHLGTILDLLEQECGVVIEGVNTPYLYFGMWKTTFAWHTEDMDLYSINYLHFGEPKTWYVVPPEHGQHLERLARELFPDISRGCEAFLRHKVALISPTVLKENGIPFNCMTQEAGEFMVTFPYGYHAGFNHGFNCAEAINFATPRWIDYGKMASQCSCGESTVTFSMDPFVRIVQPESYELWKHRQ
Tau fluor cs: counter-screen for tau fibril formation inhibitors | tau K18 P301L Alexa594 fluorescence, heparin fibrillization | Potency, µM (series often up to 57.7 µM) | hit rate 0.93% among 280,000; note: nearly all actives have a fitted effect of over 55% in size
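Human tau K18 P301L (15 uM unlabeled, 0.24 uM Alexa 594-labeled) in 100 mM sodium acetate pH 7 with 20 uM heparin, 6 hr at 37 C. ThT 30 uM added, 1 hr ambient; Alexa 594 FP and total fluorescence read at 555/632 nm.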
FBPA coupling cs: counter-screen for Giardia aldolase inhibitors: coupling enzyme system; coupling enzyme system counterscreen, AmpLite Red fluorescence; activity change, negative = inhibition, % at 58.2 µM, hits read low; hit rate 0.67% among 290,000; AID 2472; in the data active = activity change below about -30%
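Coupling enzymes only (glyceraldehyde-3-phosphate) + compound, at 57.5 uM final, 10 min RT; add substrate/coupling/AmpLite Red mix, 20 min RT; fluorescence ex 525/em 598 nm. Actives flag coupling-system interference.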
Tau FP inhib: inhibitors of human tau fibril formation. P10636. Potency, µM (top dose mostly 57.7 µM), usual class: inhibitors. hit rate 0.39% among 280,000. K18 P301L tau heparin fibrillization, Alexa594 FP, 6 h; note: nearly all actives have a fitted effect of over 55% in size
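Quantitative HTS format: compounds meet 15 uM recombinant K18 P301L tau and Alexa 594-tau tracer in 100 mM sodium acetate pH 7; 20 uM heparin triggers fibrillization at 37 C over 6 hr; FP gives the signal.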
Of the large screens only hits and unclear results are named; the others gave an inactive call; ! = a repeat was not active; [ ] = dose if it differs, or a comment. Unless noted, calls come from the whole dose curve; as a rule, active = well fitted curve in the direction sought with a large enough effect; inconclusive = small, poorly fitted or top-dose-only effect, or another doubt; inactive = no such curve, though single readings can be large; an effect the other way counts as inactive or inconclusive.

O=C(N/N=C/c1ccncc1)C1CC1(c1ccccc1)c1ccccc1 (configuration not stated)	Tau fibril ThT inconclusive, Tau fluor cs inconclusive
COc1ccc2oc(=O)c(C(=O)NCCc3c(C)[nH]c4c(C)cccc34)cc2c1	Tau fibril ThT inconclusive, Tau fluor cs 16µM[quencher] (no result: JMJD2E inh, FBPA coupling cs)
CCNc1nc(N)c(C(=O)c2ccc(Cl)s2)s1	Tau fibril ThT 12.6µM, Tau fluor cs inconclusive
CCNc1cc(N2CCCC2)ccc1[N+](=O)[O-]	Tau fibril ThT 11.2µM
COc1ccc2c(c1)C1=C(CC2)C(c2ccc(C)cc2)NC(=S)N1 (configuration not stated)	Tau fibril ThT inconclusive
O=C(/C=C/c1ccccc1)c1cc(Br)ccc(=O)c1O	Tau fibril ThT 14µM, JMJD2E inh 13µM, Tau fluor cs inconclusive, Tau FP inhib inconclusive
COc1ccc(CNc2ccc3cn[nH]c3c2)c(OC)c1OC	Tau fibril ThT 28µM, JMJD2E inh inconclusive, Tau fluor cs inconclusive, FBPA coupling cs -47, Tau FP inhib inconclusive
O=[N+]([O-])c1ccccc1Oc1ccc(Cl)c2cccnc12	none
Cc1[nH]c2ccc3c(ncn3CCC#N)c2c1C	JMJD2E inh inconclusive, FBPA coupling cs -36
CCn1c(C)cc(C=C2C(=O)c3ccccc3C2=O)c1C	Tau fibril ThT 14µM, JMJD2E inh inconclusive
CC12CCC=CC1C(c1ccc(/C=C/c3ccccc3)cc1F)N(Cc1ccccc1)C2=O (configuration not stated)	none (no result: Tau fibril ThT, JMJD2E inh, Tau fluor cs, Tau FP inhib)
CC(C)(C)c1csc(NC(=O)c2ccc(Cl)s2)n1	JMJD2E inh inconclusive
COc1cccc(OCCNc2cc(N3CCOCC3)ccc2[N+](=O)[O-])c1	Tau fibril ThT 11.2µM, Tau fluor cs inconclusive
CC[C@H](C)[C@H](NC(=O)[C@@H](NC(=O)CNC(=O)[C@@H](N)CC(C)C)[C@@H](C)O)C(=O)N1CCC[C@H]1C(=O)NCC(=O)O	none (no result: Tau fibril ThT, JMJD2E inh, Tau fluor cs, Tau FP inhib)
O=C1c2cccc([N+](=O)[O-])c2C(=O)N1C1CCCCC1	none (no result: Tau fibril ThT, JMJD2E inh, Tau fluor cs, Tau FP inhib)
C/C(=N/Nc1ccc(F)cc1)c1ccc(Cl)s1	Tau fibril ThT inconclusive, Tau fluor cs 14µM[quencher]
CCOC(=O)c1ccc(CC(=O)c2ccc(O)c(O)c2O)o1	Tau fibril ThT 16µM, JMJD2E inh 3.2µM, Tau fluor cs inconclusive, FBPA coupling cs -48, Tau FP inhib 22µM
CCc1ccc(C2NC(=S)NC3=C2C(=O)N(c2ccccc2OC)C(c2ccc(CC)cc2)N3)cc1 (configuration not stated)	Tau fibril ThT inconclusive, Tau FP inhib inconclusive
CC(/C=C/C(=O)NO)=C\[C@@H](C)C(=O)c1ccc(N(C)C)cc1	Tau fibril ThT inconclusive (no result: JMJD2E inh)
O=C(CSCc1ccccc1Cl)NN=C1CCCCCC1	none
COc1cc(OC)c(OC)cc1/C=N/Nc1nc2ccccc2[nH]1	Tau fibril ThT inconclusive
CCOc1ccc(OCC)c(NC(=O)CCC(=O)N2CCOc3ccccc32)c1	none (no result: JMJD2E inh, FBPA coupling cs)
CCCOc1ccc(/C(O)=C2/C(=O)C(=O)N(CCCN3CCOCC3)C2c2ccncc2)cc1 (configuration not stated)	Tau fibril ThT inconclusive, JMJD2E inh inconclusive, FBPA coupling cs -62, Tau FP inhib inconclusive
CCCCC1=CC2=C(c3ccco3)C(=O)C(C)(OC(=O)c3ccc(OC)cc3)C(=O)C2=CN1CCc1ccccn1 (configuration not stated)	Tau fibril ThT inconclusive, JMJD2E inh 8.9µM!
COc1ccc(/C=N/c2c(-c3ccco3)nc3ccccn23)cc1OC	Tau fibril ThT 22µM, JMJD2E inh inconclusive, Tau fluor cs 22µM[quencher], Tau FP inhib inconclusive
COc1c(O)c(O)cc2c1oc1c3cc(C)ccc3oc(=O)c21	Tau fibril ThT 8.9µM, JMJD2E inh 20µM, Tau fluor cs 10µM[quencher], Tau FP inhib inconclusive
Cc1cc(N2CCN(C)CC2)nc2ccc(NC(=O)Nc3ccc(Cl)cc3)cc12	Tau fibril ThT 13µM, Tau fluor cs 10µM[quencher] (no result: JMJD2E inh, FBPA coupling cs)
CC(C)(C)c1ccc(C(=O)NC(=S)Nc2nc3c(s2)CCCC3)cc1	Tau fibril ThT inconclusive
COCCCNC(=O)c1c[nH]c2ccc(S(=O)(=O)N3CCc4ccccc43)cc2c1=O	Tau fluor cs inconclusive, Tau FP inhib 28µM
CC1CCC(C(C)C)C(OC(=O)COC(=O)c2cc(O)ccc2N)C1 (configuration not stated)	JMJD2E inh inconclusive, Tau fluor cs 11µM[quencher], Tau FP inhib inconclusive
COc1ccc2nc(Nc3nc4cc5c(cc4s3)OCO5)sc2c1	Tau fibril ThT 2.8µM, JMJD2E inh inconclusive, Tau fluor cs 7.9µM[quencher]
Cc1cccc(Nc2nc(N)c([N+](=O)[O-])c(NCc3ccco3)n2)c1	Tau fibril ThT inconclusive, Tau fluor cs inconclusive, Tau FP inhib inconclusive
Cc1cccc(CSc2nc3c(c(-c4cccs4)c2C#N)CN(C)CC3)c1	Tau fibril ThT 15.8µM, Tau fluor cs 25.1µM[quencher]
CCOC(=O)c1cnc2ccccc2c1Nc1ccc(C(=O)O)cc1	none
Cc1ccc(/C=C/C(=O)c2ccccc(=O)c2O)cc1C	Tau fibril ThT 13µM, JMJD2E inh 28µM, Tau fluor cs inconclusive
Cc1ccc(N=Cc2nc(/C=C/c3cccc([N+](=O)[O-])c3)oc2O)cc1	Tau fibril ThT 1.4µM
COc1cccc(OC)c1C(=O)NC(=S)Nc1cc(-c2nc3ccccc3[nH]2)ccc1Cl	Tau FP inhib inconclusive
COC(=O)c1cc(NC(C)=O)ccc1N1CCOCC1	none
O=C(/C=C/c1ccc([N+](=O)[O-])cc1)c1ccco1	none (no result: Tau fibril ThT, JMJD2E inh, Tau fluor cs, Tau FP inhib)
CCCCCC(=O)Nc1nc(C)c(-c2csc(Nc3cc(OC)ccc3OC)n2)s1	Tau fibril ThT 16µM, JMJD2E inh inconclusive, Tau fluor cs 11µM[quencher]
Cc1sc2nc(SCC(=O)NCc3ccco3)n(-c3ccccc3)c(=O)c2c1C	JMJD2E inh inconclusive
C/C(=N\Nc1nc2c(s1)CCCC2)c1ccc(Cl)cc1	Tau fibril ThT 14.1µM, Tau fluor cs 25.1µM[quencher]
COc1cccc(NC(=O)C(C)n2c(=O)cc(C(F)(F)F)c3c(C)nn(C)c32)c1 (configuration not stated)	none (no result: JMJD2E inh, FBPA coupling cs)
NC1=NC(=O)/C(=C/c2ccc(OCC(=O)O)cc2)S1	none (no result: Tau fibril ThT, JMJD2E inh, Tau fluor cs, Tau FP inhib)
CC1=CC(C)(C)N2C(=O)C(=O)c3cc(OC(=O)c4ccco4)cc1c32	Tau fibril ThT 13µM
CC(C)C[C@H](NC(=O)CN(C)C(=O)[C@H](Cc1ccccc1)NC(=O)[C@H](Cc1ccccc1)NC(=O)[C@H](CCC(N)=O)NC(=O)[C@H](CCC(N)=O)NC(=O)[C@@H]1CCCN1C(=O)[C@H](CCCCN)NC(=O)[C@@H]1CCCN1C(=O)[C@@H](N)CCCN=C(N)N)C(=O)N[C@@H](CCS(C)(=O)=O)C(N)=O	none (no result: Tau fibril ThT, JMJD2E inh, Tau fluor cs, Tau FP inhib)
Cn1nnnc1SCC1=C(C(=O)O)N2C(=O)C(NC(=O)C(O)c3ccccc3)C2SC1 (configuration not stated)	Tau fibril ThT inconclusive, JMJD2E inh inconclusive, Tau FP inhib inconclusive
Fc1cccc(NC(=S)NNc2c3ccccc3nc3ccccc23)c1	Tau fibril ThT 7.94µM, JMJD2E inh inconclusive, Tau fluor cs 11.2µM[quencher]
CCOC(=O)N1CCC(NC(=O)c2cnn(-c3ccc(C)cc3)c2C2CCN(C(=O)OC(C)(C)C)CC2)CC1	none (no result: JMJD2E inh, FBPA coupling cs)
Cc1nc(N2CCOCC2)c2c(C(=O)N(C)Cc3ccccc3)c(C)oc2n1	none (no result: JMJD2E inh, FBPA coupling cs)
